Inconclusive results are not listed. Active and inactive are the calls of the source. The call rests on the fitted dose curve; in most records, active means well fitted cell-killing curve with a large enough effect in the repeat runs; inconclusive means weak or mixed curves, or effect the other way; inactive means flat fitted curve, though single readings scatter.
On the % scale 0 is the no-effect control and ±100 the full control effect; potency means the concentration at half of the fitted maximal effect.

The experiment can be described thus: qHTS assay to identify small molecule that activate the aryl hydrocarbon receptor (AhR) signaling pathway - cell viability counter screen (AID 743086). Further: nearly all actives have a fitted effect of over 45% in size.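 On viability change, negative = cytotoxic: HepG2 liver cells carrying the AhR DRE luciferase reporter.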 The conditions noted are these: HepG2-AhR-luc viability, CellTiter-Fluor, 24 h; series mostly up to 70.3 µM; viability change, negative = cytotoxic: at the top concentration. From the text: U.S. Tox21 Program National Center for Advancing Translational Sciences [NCATS] NIH Chemical Genomics Center [NCGC] U.S. Environmental Protection Agency [EPA] National Institutes of Environmental Health Sciences [NIEHS] National Toxicology Program [NTP] U.S. Food and Drug Administration [FDA] Tox21 Assay overview: The Aryl hydrocarbon Receptor (AhR), a member of the family of basic helix-loop-helix transcription factors, is crucial to adaptive responses to environmental changes. AhR mediates cellular responses to environmental pollutants such as aromatic hydrocarbons through induction of phase I and II enzymes but also interacts with other nuclear receptor signaling pathways A cell based HepG2-AhR-luc assay (HG2L7.5c1 cell line, developed by Dr. Michael S. Denison, University of California at Davis) was used to assess the activation of AhR. HepG2 (human hepatocellular carcinoma) cells were stably transfected with an Ah receptor-responsive firefly luciferase reporter gene plasmid containing 20 dioxin responsive elements and luciferase reporter gene. Increased luciferase activity can be used to identify the compounds that induce AhR activation. The cytotoxicity of the compounds screened against the HepG2-AhR-luc cell line was tested in parallel by measuring the cell viability using CellTiter-Fluor assay in the same wells.
Tox21 Assay Protocol Summary: 4000 cells in 5 uL/well were dispensed into white wall/solid bottom 1536-well plates using a Multidrop Combi (Thermo Fisher Scientific Inc., Waltham, MA) dispenser. After the assay plates were incubated at 37C for 5 h, 23 nL of compound or DMSO vehicle was transferred to the assay plates by a pintool station (Kalypsys, San Diego, CA). The plates were incubated at 37C for 24 hr. For cell viability measurement, 1 ul/well of CellTiter-Fluor reagent (Promega, Madison, WI) was added into the assay plates using a Flying Reagent Dispenser (FRD) (Aurora Discovery, CA),and then the assay plates were incubated at 37C for 30 min. The fluorescence intensity in the plates was measured using a ViewLux plate reader (PerkinElmer, Shelton, CT), followed by the addition of 4 uL of ONE-Glo Luciferase Assay reagent (Promega) using an FRD (Aurora Discovery). After the assay plates were incubated at room temperature for 30 min, luminescence intensity was measured using a ViewLux plate reader (Perkin Elmer).
Background: In qHTS, concentration-response curves come from the screen itself.
`COC1=CC(=O)O[C@@H](CCc2ccccc2)C1`: the “viability change, negative = cytotoxic” value was 7.1% [at 95 µM] (inactive).
With `CCOP(=S)(OCC)Oc1nc(Cl)c(Cl)cc1Cl`, the Potency result is “inactive”.
Turning to `CCOC(=O)C(Cl)C(C)=O` (stereo not given), the “viability change, negative = cytotoxic” value was -1.66% [at 95 µM] (inactive).
On the same count and under the same terms, as for `Clc1cccc2ccccc12`, the figure is 0.147% (inactive); as for `BrCCCCBr`, 0.0968% (inactive).
On to `O=C1CN=C(c2ccccc2)c2cc(Cl)ccc2N1CC1CC1`, for which the Potency entry is “inactive”.
In the case of `c1ccoc1`, the “viability change, negative = cytotoxic” value is 9.17% (inactive).
Same read-out and setting: the figure for `C=COC(C)=O` is -3.45% [at 95 µM] (inactive).
Turning to `O=C(CCl)c1ccc(Cl)cc1Cl`, the Potency entry was “inactive”.
As for `O=C1C(Cl)C(CCl)CN1c1cccc(C(F)(F)F)c1` (stereo not given), the “viability change, negative = cytotoxic” value was 0.911% (inactive).
For `c1ccc(CN2CCNCC2)cc1`, the “viability change, negative = cytotoxic” value was -14.6% [at 260 µM] (inactive).
As to `O=C(CBr)OCc1ccccc1`, the “viability change, negative = cytotoxic” value is 6.93% (inactive).
Still for that read-out and setting: the figure for `C=CC(=O)OC` is 0.598% [at 95 µM] (inactive); for `O=S(=O)(Cl)c1ccccc1` it is 10.2% [at 95 µM] (inactive).
The same measure, in the same setting: as for `COP(=S)(Oc1cc(Cl)c(Br)cc1Cl)c1ccccc1` (stereo not given), the figure is -1.55% (inactive).
The same measure, in the same setting: the figure for `CC(Cl)C(C)Cl` (stereo not given) is 0.229% (inactive).
Take `NC(=O)C(Cl)(Cl)Cl`: the “viability change, negative = cytotoxic” value is 8.3% [at 95 µM] (inactive).
Same read-out and setting: the figure for `CC(C)N(C(=O)COc1nnc(C(F)(F)F)s1)c1ccc(F)cc1` is 6.48% (inactive); for `Clc1cc(C(Cl)(Cl)Cl)cnc1Cl` it is 8.7% (inactive); for `O=Cc1ccc2c(c1)OCO2` it is 0.505% (inactive).
Take `NCCCNCCCN`: the “viability change, negative = cytotoxic” value was -10.2% [at 95 µM] (inactive).
As for `O=NN1CCNCC1`, the “viability change, negative = cytotoxic” value is 23.5% [at 95 µM] (inactive).
With `NC(=O)CI`, the “viability change, negative = cytotoxic” value is -3.45% [at 95 µM] (inactive).
The same measure, in the same setting: as for `Cn1cc[n+](C)c1` (tested in a mixture with another compound), the figure is 5.43% [at 95 µM] (inactive).
For `CC(O)(CS(=O)(=O)c1ccc(F)cc1)C(=O)Nc1ccc(C#N)c(C(F)(F)F)c1` (stereo not given), the Potency result is “inactive”.
On to `Cc1ccccc1CCl`, for which the “viability change, negative = cytotoxic” value was -1.37% (inactive).
For the compound `C[C@H]1CNCCc2ccc(Cl)cc21`, the “viability change, negative = cytotoxic” value was -2.73% (inactive).
Turning to `CC(C)=CCOc1c2occc2cc2ccc(=O)oc12`, the “viability change, negative = cytotoxic” value was 3.36% (inactive).
With `Clc1cccc(SC2CCNCC2)n1`, the Potency was 29.8 µM (active).
Take `Brc1ccc(Oc2ccccc2)cc1`: the “viability change, negative = cytotoxic” value is 14.5% (inactive).
On the same count and under the same terms, as for `O=C(NCc1cccnc1)Nc1ccc([N+](=O)[O-])cc1`, the figure is -0.621% (inactive).
Same read-out and setting: as for `C=CCC1([C@H](C)CCC)C(=O)NC(=O)NC1=O`, the figure is 7.07% (inactive).
Turning to `c1ccc(C2CC2)c(OCC2=NCCN2)c1`, the “viability change, negative = cytotoxic” value is 13.4% (inactive).
As for `CS/C(C)=N/OC(=O)N(C)SN(C)C(=O)O/N=C(\C)SC`, the “viability change, negative = cytotoxic” value is 0.662% (inactive).
On to `O=C(N[C@H](c1ccccc1)[C@@H]1CN2CCC1CC2)c1c(Cl)ccc(C(F)(F)F)c1Cl`, for which the Potency is 39.2 µM (active).
Take `CCCCCC[N+](=O)[O-]`: the “viability change, negative = cytotoxic” value was 9.74% [at 95 µM] (inactive).
Regarding `C=CCN1CC[C@]23c4c5ccc(O)c4O[C@H]2C(=O)CC[C@@]3(O)[C@H]1C5`, the Potency entry is “inactive”.
As for `S=C=NCc1ccccc1`, the “viability change, negative = cytotoxic” value was -24.5% [at 95 µM] (inactive).
`COc1nn(C(=O)NS(=O)(=O)c2ccccc2OC(F)(F)F)c(=O)n1C`: the “viability change, negative = cytotoxic” value was 7.17% (inactive).
The same measure, in the same setting: the figure for `CCOP(=S)(OCC)Oc1cc(Cl)c(Br)cc1Cl` is 14% (inactive).

Values taken from PubChem BioAssay (Tox21).
